In PubChem BioAssay (Tox21):
Values joined by “and” are separate entries in the source; they are usually repeats but may differ in a detail not shown here. Identical values can stand only once. Results filed as inconclusive are left out. Some structures have more than one record in an assay (separate samples or runs), and their calls can disagree. Active and inactive are the calls of the source. Unless noted, calls come from the whole dose curve; as a rule, active = well fitted curve in the direction sought with a large enough effect in the repeat runs; inconclusive = weak or mixed curves; inactive = no such curve, though single readings can be large; an effect the other way counts as inactive or inconclusive.

Experiments:
[1] = qHTS assay to identify small molecule antagonists of the estrogen receptor alpha (ER-alpha) signaling pathway using the BG1 cell line in the presence of 0.1 nM 17-beta-estradiol - cell viability counter screen (AID 1259241); note: nearly all actives have a fitted effect of over 40% in size; note: potency is the fitted concentration of half-maximal effect
Summary of the method: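 Live-cell protease activity (CellTiter-Fluor fluorescence, 30 min) was read in the same wells after VM7Luc4E2 cells had been exposed to compounds with 0.1 nM 17beta-estradiol for 22 hr at 37C.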

[2] = qHTS assay to identify small molecule antagonists of the androgen receptor (AR) signaling pathway using the MDA cell line in the presence of 0.5 nM R1881 - cell viability counter screen (AID 1259242); note: nearly all actives have a fitted effect of over 45% in size; note: potency is the fitted concentration of half-maximal effect
Summary of the method: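 Cytotoxicity toward MDA-kb2 cells is measured by CellTiter-Fluor live-cell protease fluorescence after 16 hr compound exposure at 37C in the presence of 0.5 nM R1881 stimulator.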

[3] = molecular target: Estrogen receptor (Homo sapiens) (UniProt P03372); experiment: qHTS assay to identify small molecule antagonists of the estrogen receptor alpha (ER-alpha) signaling pathway using the BG1 cell line in the presence of 0.1 nM 17-beta-estradiol (AID 1259244); note: nearly all actives have a fitted effect of over 50% in size
Sequence of Estrogen receptor (Homo sapiens) (P03372 whole entry, looked up): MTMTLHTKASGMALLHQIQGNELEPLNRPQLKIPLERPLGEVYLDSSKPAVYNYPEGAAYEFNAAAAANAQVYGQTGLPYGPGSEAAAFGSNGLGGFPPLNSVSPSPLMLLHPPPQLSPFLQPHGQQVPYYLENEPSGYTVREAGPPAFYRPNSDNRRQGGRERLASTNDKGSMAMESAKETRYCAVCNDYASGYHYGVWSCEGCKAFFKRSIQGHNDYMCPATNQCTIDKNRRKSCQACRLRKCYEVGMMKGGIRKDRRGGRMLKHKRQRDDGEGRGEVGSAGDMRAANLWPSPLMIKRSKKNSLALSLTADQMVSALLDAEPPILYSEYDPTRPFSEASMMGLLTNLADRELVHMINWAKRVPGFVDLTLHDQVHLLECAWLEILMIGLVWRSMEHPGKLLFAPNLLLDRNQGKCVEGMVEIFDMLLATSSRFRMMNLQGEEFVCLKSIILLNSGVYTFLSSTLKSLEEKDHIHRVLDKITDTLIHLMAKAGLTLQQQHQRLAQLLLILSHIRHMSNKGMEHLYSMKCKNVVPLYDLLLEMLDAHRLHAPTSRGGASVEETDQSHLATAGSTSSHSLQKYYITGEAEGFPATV
Summary of the method: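 After 5 days in hormone-depleted medium (charcoal-stripped serum, no phenol red), VM7Luc4E2 cells were seeded, incubated 24 h, then co-treated with compound and 0.1 nM (final) estradiol for 22 h before luminescence detection.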

[4] = qHTS assay to identify small molecule HDAC inhibitors (AID 1259364); note: nearly all actives have a fitted effect of over 45% in size; note: potency is the fitted concentration of half-maximal effect
Summary of the method: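 Homogeneous cell-based luminescent assay of endogenous class I/II HDAC activity; HCT-116 cells, 2 h compound exposure, 30 min HDAC-Glo development at RT.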

[5] = qHTS assay to identify small molecule agonists of the sonic hedgehog signaling (Shh) pathway - cell viability counter screen (AID 1259366); note: nearly all actives have a fitted effect of over 50% in size; note: potency is the fitted concentration of half-maximal effect
Summary of the method: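 CellTiter-Fluor fluorescence read-out, 1 hr at 37C, added after 23hr compound exposure. Cells: 3T3 Gli1-Luc, an NIH/3T3 clone with stably integrated Gli1-Luc reporter, plated 4hr before compound.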

[6] = qHTS assay to identify small molecule antagonists of the sonic hedgehog signaling (Shh) pathway - cell viability counter screen (AID 1259367); note: nearly all actives have a fitted effect of over 55% in size; note: potency is the fitted concentration of half-maximal effect
Summary of the method: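 Seed 3T3 Gli1-Luc cells at 2,000 per well; incubate 4 hr; add compound in DMSO, then conditioned medium; incubate at 37C with 5% CO2; add CellTiter-Fluor after 23 hr; read fluorescence 1 hr later.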

[7] = qHTS assay to identify small molecule agonists of the sonic hedgehog signaling (Shh) pathway (AID 1259368; calls by dose curve;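 note: NIH/3T3-derived 3T3Gli1-Luc cells carrying a stable Gli1-driven firefly luciferase reporter; series mostly up to about 92 µM; nearly all actives have a fitted effect of over 15% in size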)
Summary of the method: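 Steps: seed 3T3 Gli1-Luc cells, incubate 4 hr at 37 C, pin-transfer compounds in DMSO alongside a positive control, incubate 24 hr, add luciferase detection reagent, wait 30 min at room temperature, read luminescence.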

[8] = qHTS assay to identify small molecule phospholipidosis (PLD) inducers (AID 1259344; active = well fitted curve in the direction sought with a large enough effect; an effect the other way counts as inactive or inconclusive; note: potency is the fitted concentration of half-maximal effect)
Summary of the method: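 Quantitative HTS in HepG2: compound plus LipidTOX Red dye for 24 h, paraformaldehyde fixation with Hoechst 33342, widefield high-content imaging; amiodarone as positive and DMSO as negative control.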

[9] = qHTS assay to identify small molecule HDAC inhibitors - cell viability counter screen (AID 1259365); note: series mostly up to about 92 µM; nearly all actives have a fitted effect of over 50% in size
Summary of the method: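 HCT-116 (wild type), 1,500 cells/well, overnight 37C/5% CO2; compound in DMSO 2hr; CellTiter-Glo 30min RT; luminescence read.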
% is set by controls: 0 for no effect and ±100 for the full control effect.

c1cc(C(c2ccc(OCC3CO3)cc2)C(c2ccc(OCC3CO3)cc2)c2ccc(OCC3CO3)cc2)ccc1OCC1CO1 (configuration not stated)
inactive: Potency [1] | Potency [2] | Potency [3] | Potency [4] | Potency [5] | Potency [6] | Potency [7]

NC(Cc1ccc(Cl)cc1)C(=O)O (configuration not stated)
inactive: activity change, negative = cytotoxicity [1] 0.121% [at 0.349 µM] | viability change, negative = cytotoxic [2] 4.52% [at 0.349 µM] | Potency [8] | viability change, negative = cytotoxic [5] 0.958% [at 0.349 µM] | viability change, negative = cytotoxic [6] 2.83% [at 0.349 µM] | activity change [7] -0.363% [at 0.349 µM, stronger effect = higher value]

NNCCc1ccccc1
inactive: Potency [1] | Potency [2] | Potency [8] | Potency [4] | Potency [5] | Potency [6]

O=S(=O)(O)c1ccc2nc(-c3ccccc3)[nH]c2c1
active: Potency [4] 732 nM and 668 nM
inactive: Potency [1] | Potency [2] | Potency [8] | Potency [5] | Potency [6] | Potency [7]

O=C(O)c1cccc(C(=O)O)c1
inactive: Potency [1] | Potency [2] | Potency [3] | Potency [4] | Potency [5] | Potency [6] | Potency [7]

CC1COc2c(N3CCN(C)CC3)c(F)cc3c(=O)c(C(=O)O)cn1c23 (configuration not stated)
inactive: Potency [1] | Potency [2] | Potency [8] | Potency [9] | Potency [5] | Potency [6] | Potency [7]

CC(C)(C)NCC(O)COc1ccccc1OCC1CCCO1 (configuration not stated)
inactive: Potency [1] | Potency [2] | Potency [3] | Potency [9] | Potency [5] | Potency [6] | Potency [7]

O=C(O)c1cn(-c2ccc(F)cc2)c2cc(N3CCNCC3)c(F)cc2c1=O
inactive: Potency [1] | Potency [2] | Potency [8] | Potency [4] | Potency [9] | Potency [5] | Potency [6] | Potency [7]

CNC1(C)C2CCC(C2)C1(C)C (configuration not stated)
inactive: Potency [1] | Potency [2] | Potency [8] | Potency [4] | Potency [9] | Potency [5] | Potency [6] | Potency [7]

c1ccc2cc3c(ccc4ccccc43)cc2c1
inactive: Potency [1] | Potency [2] | Potency [3] | Potency [9] | Potency [5] | Potency [6] | Potency [7]

CC(=O)CC(C)=O
inactive: Potency [1] | Potency [2] | Potency [3] | Potency [5] | Potency [6] | Potency [7]

CNCCC(Oc1ccc(C(F)(F)F)cc1)c1ccccc1 (configuration not stated)
inactive: Potency [1] | Potency [7]
active: Potency [2] 29.8 µM | Potency [8] 10 µM | Potency [5] 60.3 µM and 29.8 µM | Potency [6] 26.9 µM and 29.8 µM

C=C(C)C1CC=C(C)C(OC(C)=O)C1 (configuration not stated)
inactive: Potency [1] | Potency [2] | Potency [3] | Potency [5] | Potency [6] | Potency [7]

CC(=O)OCC1=C(C(=O)O)N2C(=O)[C@@H](NC(=O)Cc3cccs3)[C@H]2SC1
inactive: Potency [1] | Potency [2] | Potency [8] | Potency [4] | Potency [9] | Potency [5] | Potency [6] | Potency [7]

CC(C)C(=O)c1c(C(C)C)nn2ccccc12
inactive: Potency [1] | Potency [2] | PLD induction [8] -2.74% [at 7.66 µM] | Potency [4] | Potency [9] | Potency [5] | Potency [6] | Potency [7]

NC(N)=NC(=O)Cc1c(Cl)cccc1Cl
inactive: Potency [1] | Potency [2] | Potency [8] | Potency [4] | Potency [9] | Potency [6] | Potency [7]

Cc1cc(C(C)(C)C)c(O)c(C(C)(C)C)c1
inactive: Potency [1] | Potency [2] | Potency [8] | Potency [4] | Potency [9] | Potency [5] | Potency [6] | Potency [7]

CCCN[C@H]1CCc2nc(N)sc2C1
inactive: Potency [1] | Potency [2] | Potency [8] | Potency [4] | Potency [9] | Potency [5] | Potency [6] | Potency [7]

CC(=O)CC(=O)Nc1ccc2[nH]c(=O)[nH]c2c1
inactive: Potency [1] | Potency [2] | Potency [3] | Potency [4] | Potency [5] | Potency [6] | Potency [7]

NC12CC3CC(CC(C3)C1)C2
inactive: Potency [1] | Potency [2] | Potency [8] | Potency [4] | Potency [5] | Potency [6] | Potency [7]

CC(COc1ccccc1)N(CCCl)Cc1ccccc1 (configuration not stated)
inactive: Potency [1] | Potency [8] | Potency [4] | Potency [9] | Potency [5] | Potency [6] | Potency [7]
55 µM (active) and inactive: Potency [2]

CC[C@]1(O)C[C@@H]2CN(CCc3c([nH]c4ccccc34)[C@@](C(=O)OC)(c3cc4c(cc3OC)N(C)[C@H]3[C@@](O)(C(=O)OC)[C@H](OC(C)=O)[C@]5(CC)C=CCN6CC[C@]43[C@@H]65)C2)C1
active: Potency [1] 1.88 µM | Potency [5] 11.9 µM | Potency [6] 29.8 nM
inactive: Potency [2] | Potency [8] | Potency [4] | Potency [9] | Potency [7]

OCCN1CCNCC1
inactive: Potency [1] | Potency [2] | Potency [3] | Potency [4] | Potency [5] | Potency [6] | Potency [7]

CC[C@H]1CN2CCc3cc(OC)c(OC)cc3[C@@H]2C[C@@H]1C[C@H]1NCCc2cc(OC)c(OC)cc21
inactive: Potency [8] | Potency [4] | Potency [9] | Potency [7]
active: Potency [5] 0.274 µM | Potency [6] 487 nM and 2.37 µM

Nc1cc(S(=O)(=O)O)cc2cc(S(=O)(=O)O)cc(O)c12
inactive: Potency [2] | Potency [4] | Potency [9] | Potency [5] | Potency [7]
active: Potency [1] 27.3 µM

c1ccc2n[nH]nc2c1
inactive: Potency [1] | Potency [2] | Potency [4] | Potency [9] | Potency [5] | Potency [6] | Potency [7]

OCCOCCN1CCN(C(c2ccccc2)c2ccc(Cl)cc2)CC1 (configuration not stated)
active: Potency [5] 26.9 µM
inactive: Potency [1] | Potency [2] | Potency [9] | Potency [7]
19.1 µM (active) and inactive: Potency [6]

Clc1ccc2c(c1)C(N1CCNCC1)=Nc1ccccc1O2
inactive: Potency [1] | Potency [3] | Potency [8] | Potency [6] | Potency [7]
active: Potency [5] 24.3 µM and 13.3 µM

CC(C)(C)c1ccc(O)c(C(C)(C)C)c1
inactive: Potency [1] | Potency [2] | Potency [4] | Potency [7]

O=C1CC2(CCCC2)CC(=O)N1CCCCN1CCN(c2ncccn2)CC1
inactive: Potency [1] | Potency [2] | Potency [4] | Potency [9] | Potency [5] | Potency [6] | Potency [7]

CC1=C(C=O)C(C)(C)CC=C1
inactive: Potency [1] | Potency [2] | Potency [9] | Potency [5] | Potency [6] | Potency [7]
